# The campaign covered roughly 190,000 compounds. About 930 (0.49%) were called active. Some of the results follow. Potency and affinity values are given separately. A number with no mark means an inactive call.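 How the source made its calls: active means z-score of insulin promoter reporter brightness in nuclei below -3 at 5 µM, with at least 500 cells counted; inconclusive means wells with under 500 cells, flagged as toxic or sparse; inactive means the rest.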
# Test: insulin promoter down-regulators in MIN6 cells, imaging, high-content screening, mouse beta cells (AID 1628)
# Settings: MIN6 insulin promoter GFP reporter, at 5 µM, active compounds read low
row,SMILES,z-score
1,Cc1ccn2cc(-c3ccc(S(=O)(=O)N4CCOCC4)cc3)nc2c1,-0.88
2,CCOc1cc(/C=C/C(=O)Nc2ccc(C(=O)NCCN(CC)CC)cc2)ccc1OCC(C)C,-4.98 (active)
3,CCN(CC)c1ccc(/C=C(\C#N)c2nc(-c3cccs3)c(NC(C)=O)s2)cc1,16.9
4,O=[N+]([O-])c1ccc(Cc2nnc(-c3ccccc3Cl)o2)cc1,2.55
5,N#CCCn1cc(C(CC(=O)c2ccc(Br)cc2)C(=O)O)c2ccccc21 (stereo unspecified),-4.89 (active)
6,O=S(=O)([O-])CCC[n+]1c(/C=C\Nc2ccccc2)oc2ccc(-c3ccccc3)cc21,3.19
7,Cc1cccc(NC(=O)COc2cccc3c2CCN(Cc2ccccc2)C3=O)c1C,-3.66 (active)
8,CC(C)C[C@@H]1NC(=O)[C@H](C(C)C)NC(=O)c2cc([N+](=O)[O-])cc(I)c2NCC[C@@H](C(N)=O)NC1=O,-5.69 (active)
9,CN(C)S(=O)(=O)c1ccc(N2CCN(S(=O)(=O)c3ccc(F)cc3)CC2)c(Cl)c1,-3.39 (active)
10,Cc1c(C(c2ccc([N+](=O)[O-])cc2)c2c(C)n(C)n(-c3ccccc3)c2=O)c(=O)n(-c2ccccc2)n1C,4.14
11,CCN(CC)CCn1c(=S)[nH]c2ccc(Cl)cc2c1=O,3.97
12,Cc1ccn2c(-c3csc(NCc4ccco4)n3)c(C)nc2c1,-6.24 (active)
13,Cc1ccc([N+](=O)[O-])cc1NC(=O)c1cccs1,3.18
14,Cc1cccc(N=CC=C2OC(C)(C)C(C)(C)O2)c1,-4.14 (active)
15,COc1cccc(-c2nc(N3CCCCC3C)c3ccccc3n2)c1O (stereo unspecified),-3.15 (active)
16,CCOC(=O)CC1C(=O)NCCN1c1nc2c(C)cccn2c(=O)c1/C=C1\SC(=S)N(CC(C)C)C1=O (stereo unspecified),16.9
17,C=CCn1c(SCC(=O)Nc2nccs2)nnc1-c1cc2cccc(OC)c2o1,-3.45 (active)
18,NC(CO)C(O)c1ccc([N+](=O)[O-])cc1 (stereo unspecified),-0.09
19,Clc1ccc2oc(-c3cccnc3NCc3ccccc3)nc2c1,-3.89 (active)
20,CCn1ncc(C2=NOC(C(=O)Nc3cccc(C(C)=O)c3)C2)c1C (stereo unspecified),-3 (active)
21,NS(=O)(=O)c1ccc(NC(=S)NCc2ccccc2)cc1,-4.47 (active)
22,CCOc1ccc2[nH]c(=O)c(CN(Cc3cccs3)C(CC)c3nnnn3C(C)(C)CC)cc2c1 (stereo unspecified),-3.01 (active)
23,CCOC(=O)/C(=C/C=C1\Sc2cc(OCC)c(OCC)cc2N1CC)C(C)=O,16.2
24,O=C(Nc1ccon1)c1cccc(S(=O)(=O)N2CCCCC2)c1,3.46
25,Cc1ccc(OCC2Cn3c(nc4c3c(=O)n(C)c(=O)n4C)O2)cc1 (stereo unspecified),-6.54 (active)
26,COc1ccc(N=c2oc3c(OC)cccc3cc2C(=O)NCc2ccco2)c(OC)c1,-3.31 (active)
